Screening results from PubChem BioAssay.
Tb PFK inh-1 – inhibitors of T. brucei phosphofructokinase; O15648; T. brucei PFK, ADP-Glo luminescence; Potency, µM (titrated, usually from 57.5 µM), inactives show at the highest dose activity, negative = inhibition, actives largely listed as inhibitors; 0.17% of 330,000 active;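 note: 0% = uninhibited 1x PFK enzyme wells and -100% = no-enzyme wells; nearly all actives have a fitted effect of over 60% in size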
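1.25 nM PFK with 0.5 mM F6P and 0.1 mM ATP in 0.1 M TEA pH 8.0, 5 mM MgCl2, incubated 45 min at room temperature; ADP measured by ADP-Glo luminescence; compounds titrated up to 57 uM.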
ERG-DNA inh – inhibitors of human ERG Ets domain-DNA interaction; AID 624246; P11308; Potency, µM (highest dose often 76.9 µM), inactives show at the highest dose FP activity, negative = inhibition, actives largely listed as inhibitors; fluorescence polarization, His-ERG Ets domain / labelled DNA; 0.028% of 370,000 active; active = well fitted inhibition curve with a large enough effect in the polarisation, with a control signal flat; inconclusive = small, poorly fitted or top-dose-only effect, or effect the other way, or a change in a side signal; inactive = no such curve, though single readings can be large or run the other way; the % refers to the polarisation;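 note: polarization taken with two DNA probes labelled with fluorescein and Texas red; % of control where 0% means no effect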
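His-tagged ERG Ets domain (1 uM in the protein solution; 300mM KCl, 50mM Tris-HCl, 1mM EDTA, 1mM DTT, pH 7.5) received compound, then a probe mix of 5 nM fluorescein-DNA and 100nM Texas-615-DNA. Fluorescence polarization was read for both dyes.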
A-T KAP1 phos – candidate therapy for ataxia-telangiectasia. F2112 A-T fibroblasts, KAP-1 phosphorylation AlphaLISA; neocarzinostatin DNA damage 30 min before lysis. Potency, µM (titrated, usually from 57.5 µM), for the others: at the highest dose activation, actives largely listed as activators. 0.19% of 320,000 active; note: % of control where 0% means no effect; nearly all actives have a fitted effect of over 45% in size
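hTERT-immortalized A-T patient fibroblasts (F2112), 500 cells/well in OPTI-MEM, 1% FBS, got compounds for 60 min, then NCS for 30 min at 37C. Lysates were then assayed for phospho-KAP-1 by AlphaLISA (anti-pKAP1 donor, anti-KAP1 acceptor beads), 6 hr at 25C.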
GCN5L2 inh – blocks human GCN5L2 histone acetyltransferase; Q92830; GCN5L2 HAT assay, ThioGlo1 CoA-SH fluorescence; Potency, µM (series often up to 58.9 µM), inactives show at the top dose activity change, negative = inhibition, actives largely listed as inhibitors; 0.21% of 390,000 active; AID 504327; note: % is set by controls: 0 for no effect and ±100 for the full control effect
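GCN5L2 (20nM final) in 50mM HEPES, 0.1mM EDTA pH 7.5, 0.01% Tween-20 was preincubated 15 min at room temperature with compound, then given ThioGlo1 (50uM), H3(1-25) peptide (75uM) and acetyl-CoA (70uM); CoA-thiol fluorescence (Ex340/Em540) was read at 0 and 20 min.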
p53 reactivator – restores transcriptional activity of mutant p53; AID 504706; Potency, µM (top dose mostly 92.2 µM), for the others: at the highest dose activity change, positive = activation, hits mostly activators; H1299 p53-A138V BP100-luciferase reporter, luminescence, 24 h; 0.063% of 320,000 active; note: % of control where 0% means no effect; nearly all actives have a fitted effect of over 45% in size
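p53-null H1299 cells stably carrying temperature-sensitive p53-A138V and a BP100-luciferase reporter were pinned with compounds (4-point, 1:5 series) and held 24 hrs at 37 deg C. Luminescence was read 10 min after detection reagent.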
ASM inhibitor – inhibitors of human secretory acid sphingomyelinase; P17405; placental ASM, HMU-PC fluorogenic substrate, 60 min; Potency, µM (doses to about 57.5 µM), inactives show at the top dose activity change, negative = inhibition, usual class: inhibitors; 0.006% of 340,000 active
Target sequence (P17405 47-631 limits assumed): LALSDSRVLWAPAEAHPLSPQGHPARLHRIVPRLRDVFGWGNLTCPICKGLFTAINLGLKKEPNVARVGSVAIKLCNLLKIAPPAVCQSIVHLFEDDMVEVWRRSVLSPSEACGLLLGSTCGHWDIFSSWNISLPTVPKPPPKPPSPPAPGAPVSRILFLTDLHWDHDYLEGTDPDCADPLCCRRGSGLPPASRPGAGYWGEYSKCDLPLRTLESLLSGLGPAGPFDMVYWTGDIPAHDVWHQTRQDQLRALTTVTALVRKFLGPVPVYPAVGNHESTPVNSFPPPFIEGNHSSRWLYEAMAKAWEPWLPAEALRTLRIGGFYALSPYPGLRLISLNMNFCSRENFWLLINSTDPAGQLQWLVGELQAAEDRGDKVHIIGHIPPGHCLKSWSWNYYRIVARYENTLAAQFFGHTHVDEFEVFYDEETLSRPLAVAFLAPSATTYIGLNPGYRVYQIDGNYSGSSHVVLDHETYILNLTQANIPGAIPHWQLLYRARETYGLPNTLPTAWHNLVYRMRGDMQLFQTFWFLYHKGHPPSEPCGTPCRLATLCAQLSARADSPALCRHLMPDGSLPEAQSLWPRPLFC
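Steps: dispense placental human ASM, pin compound, wait 10 min at room temperature, add HMU-PC0 substrate at 9 uM final, incubate 60 min at 37 °C, add stop solution raising pH to 10, read fluorescence.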
Tb PFK KinaseGlo – orthogonal confirmation of T. brucei phosphofructokinase inhibitors. shares compounds with Tb PFK inh-1. Tb PFK enzyme, ATP depletion, Kinase-Glo Plus luminescence. Potency, µM (titrated, usually from 57.5 µM), for the others: at the highest dose inhibition. 47% of 1,100 active; calls by dose curve; note: nearly all actives have a fitted effect of over 60% in size
Tb PFK inh-2 – T. brucei PFK enzyme inhibition, hit validation; Potency, µM (top dose mostly 57.5 µM), for inactives: at the highest dose activity change, negative = inhibition, most hits filed as inhibitors; shares compounds with Tb PFK inh-1; 41% of 1,100 active; purified T. brucei PFK, ADP-Glo luminescence, 45 min;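 note: plate controls were full PFK enzyme control for no effect and no enzyme control for full effect; nearly all actives have a fitted effect of over 60% in size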
Numbers without * were called inactive; ? = inconclusive; nt = not tested or not shown; [ ] = dose if it differs, or a comment. Sampled rows, rich in hits. Any-hit rate of the full collection: about 0.55%. Unless noted, calls come from the whole dose curve; as a rule, active = well fitted curve in the direction sought with a large enough effect; inconclusive = small, poorly fitted or top-dose-only effect, or another doubt; inactive = no such curve, though single readings can be large; an effect the other way counts as inactive or inconclusive. Potency is the fitted concentration of half-maximal effect.

SMILES	Tb PFK inh-1	ERG-DNA inh	A-T KAP1 phos	GCN5L2 inh	p53 reactivator	ASM inhibitor	Tb PFK KinaseGlo	Tb PFK inh-2
CC1(C)C(=O)[C@@H]2OC2[C@@]2(C)C1CC(O)[C@]1(C)C2CC[C@@]2(C)C(c3ccoc3)OC(=O)C3OC312 (some centres not stated)	nt	nt	nt	-12%	nt	nt	nt	nt
S=C(NCCCN1CCOCC1)N1CCN(c2cccc(Cl)c2)CC1	?	11%	-6%	-5%	-2%	-4%	21µM*	27µM*
Cc1cc(OCCCC(=O)NCc2cccs2)ccc1Cl	0%	-28%	-5%	-5%	nt	0%	nt	nt
Cc1noc(NS(=O)(=O)c2ccc(NC(=O)COc3ccc(C#N)cc3)cc2)c1C	13µM*	13%	-3%	-5%	-3%	2%	6.7µM*	21µM*
COc1cc(C=NNC(=O)c2ccc(NS(=O)(=O)c3cccs3)cc2)cc(Br)c1O	?	-2%	4%	-4%	7%	-11%	-25%	?
CC(=O)Nc1ccc(S(=O)(=O)NC(CSc2ccc(C(=O)O)cc2[N+](=O)[O-])C(=O)O)cc1 (configuration not stated)	?	-7%	-2%	2%	-6%	1%	-26%	?
Cc1cc(C)c2c(=O)n(CC(=O)Nc3cccc(F)c3)sc2n1	7.6µM*	-4%	-9%	?	-10%	1%	?	4.8µM*
S=C1CN=C(c2ccccc2Cl)c2cc(Cl)ccc2N1	-1%	1%	-9%	-2%	-5%	1%	nt	nt
Cc1cc(NS(=O)(=O)c2ccc(NC(=O)Cc3ccc([N+](=O)[O-])cc3)cc2)no1	2.4µM*	-3%	1%	-4%	2%	-3%	0.85µM*	1.5µM*
Cc1cc(NC(=O)c2cccn(Cc3ccccc3)c2=O)no1	nt	-7%	nt	-2%	nt	nt	nt	nt
COc1ccc(C[C@@H]2NC[C@H](O)[C@@H]2OC(C)=O)cc1	nt	nt	nt	5%[21.4 µM]	nt	nt	nt	nt
CCCCC/C=C\C/C=C\C/C=C\C/C=C\CCCC(=O)NC1CC1	nt	nt	nt	1%	nt	nt	nt	nt
CCOc1ccc(NC(=O)Cn2sc3nc(C)cc(C)c3c2=O)cc1	?	-9%	-16%	?	-9%	-4%	?	8.5µM*
N=c1ccn(Cc2cccc(Cl)c2)cc1	7.6µM*	0%	13%	3%	-2%	0%	?	19µM*
CN1CC(CNC(=O)OCc2ccccc2)CC2c3cccc4c3c(cn4C)CC21 (configuration not stated)	nt	nt	nt	3%	nt	nt	nt	nt
CC(C)C[C@H]1C(=O)N2CCC[C@@H]2[C@@]2(O)O[C@](NC(=O)[C@@H]3C=C4c5cccc6[nH]cc(c56)C[C@@H]4N(C)C3)(C(C)C)C(=O)N12	nt	nt	nt	-12%[21.4 µM]	nt	nt	nt	nt
N#Cc1ccc(OCC(=O)Nc2ccc(S(=O)(=O)N3CCOCC3)cc2)cc1	12µM*	14%	0%	2%	-5%	3%	12µM*	30µM*
Cc1cc(C)c2c(=O)n(CC(=O)NCCCN3CCOCC3)sc2n1	8.5µM*	-6%	-9%	18µM*	-22%	5%	?	11µM*
C[C@@H]1OC(=O)[C@H]2C[C@H]3CCCC[C@@H]3[C@@H](/C=C/[C@H]3CCC[C@H](C)N3C)[C@@H]12	nt	nt	nt	3%	nt	nt	nt	nt
CN1CCN(c2ccc(C(N)=O)cc2[N+](=O)[O-])CC1	3%	9%	2%	-1%	1%	0%	nt	nt
S=C1CCSc2ccc(Cl)cc2N1	?	9%	3%	-7%	-19%	-1%	?	?
COc1ccc(N=C(C)c2c(O)[nH]c(=O)[nH]c2=O)cc1	1%	-9%	-10%	0%	nt	1%	nt	nt
CN1CCc2cc(O)c(O)cc2C(c2ccccc2)C1 (configuration not stated)	?	-5%	-16%	-1%	5%	-14%	?	?
CCC12C=CCN3CCC4(c5ccc(OC)cc5N(C)C4[C@@](O)(C(=O)OC)C1OC(C)=O)C32 (some centres not stated)	nt	nt	nt	2%	nt	nt	nt	nt
O=CN1CCCCC1C1CC[C@H]2CCCCN2C1 (some centres not stated)	nt	nt	nt	-1%	nt	nt	nt	nt
SMILES	Tb PFK inh-1	ERG-DNA inh	A-T KAP1 phos	GCN5L2 inh	p53 reactivator	ASM inhibitor	Tb PFK KinaseGlo	Tb PFK inh-2
CC(Cc1ccccc1Sc1ccccc1O)N(C)C (configuration not stated)	-1%	-8%	0%	-6%	-2%	3%	nt	nt
CC1=CCCC2C1(C)CCC(C)C2(C)CC/C(C)=C/C[n+]1cn(C)c2c(N)ncnc21 (configuration not stated)	nt	nt	nt	-1%	nt	nt	nt	nt
CC(=O)Nc1cccc([As](=O)(c2cccc(NC(C)=O)c2)c2cccc(NC(C)=O)c2)c1	-1%	15%	5%	-2%	0%	4%	nt	nt
CC1CC2CCC(O2)C(C)C(=O)OC(C)CC2CCC(O2)C(C)C(=O)OC(C)CC2CCC(O2)C(C)C(=O)OC(C)CC2CCC(O2)C(C)C(=O)O1 (configuration not stated)	nt	nt	nt	-14%	nt	nt	nt	nt
COC1C(O)C(C)O[C@H](OC2CC[C@@]3(C=O)C4CC[C@]5(C)C(C6=CC(=O)OC6)CC[C@@]5(O)C4CC[C@@H]3C2)C1O (some centres not stated)	nt	nt	nt	12%	nt	nt	nt	nt
COc1ccccc1CN1CC[C@@]2(CCCN(C(=O)Oc3ccccc3)C2)C1	nt	nt	nt	-21%	nt	nt	nt	nt
O=[N+]([O-])c1ccccc1CNCCc1ccc(F)cc1	-7%	nt	-3%	-2%	?	-1%	nt	nt
CNCc1ccccc1Sc1cc(O)ccc1O	?	64%	-7%	-13%	-21%	-2%	3.4µM*	8.5µM*
C[C@@H](C(=O)O)c1ccc(C(=O)c2cccs2)cc1	nt	nt	nt	0%[21.4 µM]	nt	nt	nt	nt
